Results filed as inconclusive are left out. Values without a mark were called inactive. Calls of active or inactive are those of the source. Calls come from the whole dose curve; as a rule, active = well fitted cell-killing curve with a large enough effect; inconclusive = small, poorly fitted or top-dose-only effect, or effect the other way; inactive = flat fitted curve, though single readings scatter.
assay: qHTS assay for cell viability of the p53RE-bla HCT-116 cell line (AID 743292); conditions: p53RE-bla HCT-116 viability, ATP luminescence, 16 h; series mostly up to 95 µM; activity change, negative = cytotoxicity: at the top concentration; note: nearly all actives have a fitted effect of over 55% in size
Description: U.S. Tox21 Program National Center for Advancing Translational Sciences [NCATS] NIH Chemical Genomics Center [NCGC] U.S. Environmental Protection Agency [EPA] National Institutes of Environmental Health Sciences [NIEHS] National Toxicology Program [NTP] U.S. Food and Drug Administration [FDA] Tox21 Assay Overview: The CellTiter-Glo Luminescent Cell Viability Assay (Promega, Madison, WI) is a homogeneous method to determine the number of viable cells in culture based on quantitation of the ATP present, which signals the presence of metabolically active cells. This cell viability assay was used to screen environmental chemicals in the CellSensor p53RE-bla HCT-116 cell line (Invitrogen).
Tox21 Assay Protocol Summary: Cell viability after compound treatment was measured using a luciferase-coupled ATP quantitation assay (CellTiter-Glo viability assay, Promega, Madison, WI) in CellSensor p53RE-bla HCT-116 cell line (Invitrogen). Total intracellular ATP content corresponds to the number of metabolically competent cells after compound treatment. The cells were dispensed at 4,000 cells/5 uL/well in 1,536-well white/solid bottom assay plates using a Flying Reagent Dispenser (Aurora Discovery, San Diego, CA). The cells were incubated for 5 h at 37 C, followed by the addition of 23 nL of compounds dissolved in DMSO, positive controls or DMSO only using a pintool work station (Kalypsys, San Diego, CA). The assay plates were incubated for 16 h at 37 C, followed by the addition of 5 uL/well of CellTiter-Glo reagent. After 30 min incubation at room temperature, the luminescence intensity of the plates was measured using a ViewLux plate reader (PerkinElmer, Shelton, CT).
% is set by controls: 0 for no effect and ±100 for the full control effect; potency is the fitted concentration of half-maximal effect.

Structure (SMILES)	activity change, negative = cytotoxicity	Potency
Cc1ccc(C(=O)c2ccccc2)cc1	-3.07%	
c1ccc(B(c2ccccc2)c2ccccc2)cc1	23.2%	
Cl[Si](Cl)(c1ccccc1)c1ccccc1	0.159%	
O=S(=O)(O)c1ccc(N=Nc2cc(S(=O)(=O)O)c3ccccc3c2O)c2ccccc12		39.8 µM (active)
CC(C)CCCCCOC(=O)CS	-8.72%	
CCCCCCCCCCCC[N+](C)(C)C	-9.64%	
CCCCCCCCCCCCCCCCN(C)C	3.6%	
CO[Si](CCCOCC1CO1)(OC)OC (stereo not given)	2.11%	
Cc1ccc(C(C)(C)C)c(O)c1	10.9%	
COC(=O)c1c(Cl)nn(C)c1S(=O)(=O)NC(=O)Nc1nc(OC)cc(OC)n1	4.63%	
CCCCCCCCCCCCCCCCCC(N)=O	8.6%	
CCCCCCC(C)(C)S	-7.8%	
NCCCCCCCCCCC(=O)O	-7.35%	
C/C(=C\C(C)CC(C)CC(C)C)C1CC(=O)OC1=O (stereo not given)	-5.29%	
CC(C)CC(C)(O)C#CC(C)(O)CC(C)C (stereo not given)	-7.08%	
CCNc1nc(N)nc(Cl)n1		inactive
O=C(OCC1CCC2OC2C1)C1CCC2OC2C1 (stereo not given)	-1.94%	
CCCCCCCC(=O)OC	-6.41%	
CCc1cccc(C)c1N(C(=O)CS(=O)(=O)O)[C@@H](C)COC	-6.41%	
CCCC/C=C/CCCCO	3.02%	

Structure (SMILES)	activity change, negative = cytotoxicity	Potency
CC(=O)OC1CCC(C(C)(C)C)CC1 (stereo not given)	-0.965%	
CCCCOCCOCCOC(=O)CCCCC(=O)OCCOCCOCCCC	-15.9%	
CCOC(=O)CC(O)(CC(=O)OCC)C(=O)OCC	6.75%	
O=C1CCCCCCCCCCC1	-0.912%	
Nc1cc(Cl)nc(C(=O)O)c1Cl	1.96%	
Cc1ccc(N=Nc2c(O)ccc3ccccc23)c([N+](=O)[O-])c1	-18.2%	
CCCCCCCC[Si](OCC)(OCC)OCC	18%	
CCCCCC1CCC(=O)O1 (stereo not given)	15.5%	
CCCCCCCCCCCO	-4.39%	
CC(=O)/C=C/C1C(C)=CCCC1(C)C (stereo not given)	4.55%	
CNc1nc(=O)n(C2CCC(O)CC2)c(=O)n1C (stereo not given)	-0.629%	
CC1(C)CC(OC(=O)CCCCCCCCC(=O)OC2CC(C)(C)NC(C)(C)C2)CC(C)(C)N1	-7.78%	
O=c1n(CCO)c(=O)n(CCO)c(=O)n1CCO	-3.48%	
c1cc(-c2ccncc2)ccn1	-18.2%	
O=S(=O)(O)c1cc(S(=O)(=O)O)c2c(N=Nc3ccccc3)c(O)ccc2c1	2.84%	
C=C(C)C(=O)OCCOCCOCCOC(=O)C(=C)C	-5.64%	
Cn1c(=O)[nH]c(=O)n(C2CCC(O)CC2)c1=O (stereo not given)	9.37%	
COC(OC)(C(=O)c1ccccc1)c1ccccc1	3.74%	
COC(=O)c1ccccc1S(=O)(=O)NC(=O)Nc1nc(OC(F)F)cc(OC(F)F)n1	2.03%	
CCCCC(CC)COC(=O)CS (stereo not given)	-0.0999%	
